Counter-ions that a name gives are not always drawn.
tested on: A549-TP53BP1-CLTA; test: phenotypically active (imaging signature differs from DMSO and reproducible) at any of 0.3-9 uM (binary (1 = active, 0 = inactive)); higher = active; details: treatment time: 24 h
Summary of the method: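 After 24 h at 0.3, 1, 3 or 9 µM, with four wells per treatment, fifteen gene-edited A549, HepG2 and WPMY1 reporter lines carrying BFP, GFP and RFP/FusionRed were imaged live. Each well's live-cell features were expressed relative to solvent control wells. Deviation required ≥3 of 4 wells past the 95th percentile of control Euclidean distances, and reproducibility a median replicate Pearson correlation over the 95th percentile of non-replicates. Phenotypic activity rested on both.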

SMILES	phenotypically active
OCc1ccccc1O[C@@H]1O[C@H](CO)[C@@H](O)[C@H](O)[C@H]1O [Salicin]	0 (inactive)
O=C(c1ccc(C(=O)N2CCC(N3CCCC3)CC2)c(Nc2ccccc2)c1)N1CCC(N2CCCC2)CC1	0 (inactive)
O=c1[nH]cc(F)c(=O)[nH]1 [5-Fluorouracil]	1 (active)
CC[C@H](C)[C@H](NC(=O)OCc1ccccc1)C(=O)N[C@@H](CCC(=O)OC(C)(C)C)C(=O)N[C@@H](C)C(=O)N[C@H](C=O)CC(C)C	1 (active)
CN1CCN(C2=Nc3cc(Cl)ccc3Nc3ccccc32)CC1 [clozapine]	0 (inactive)
Cc1cc(C(C)(C)C)c(O)c(C)c1CC1=NCCN1 [oxymetazoline]	0 (inactive)
CC1(C)NC(=O)N(c2ccc([N+](=O)[O-])c(C(F)(F)F)c2)C1=O [nilutamide]	0 (inactive)
CCN1CCN(C(c2cccnc2)c2cc(Cl)c3cccnc3c2O)CC1 (centres undefined)	1 (active)
CCOc1cc(N2CCC(O)CC2)ccc1Nc1ncc2c(n1)N(C)c1ccccc1C(=O)N2C	1 (active)
Cc1c2oc3c(C)ccc(C(=O)NC4C(=O)NC(C(C)C)C(=O)N5CCCC5C(=O)N(C)CC(=O)N(C)C(C(C)C)C(=O)OC4C)c3nc-2c(C(=O)NC2C(=O)NC(C(C)C)C(=O)N3CCCC3C(=O)N(C)CC(=O)N(C)C(C(C)C)C(=O)OC2C)c(N)c1=O (centres undefined) [Actinomycin D]	1 (active)
Nc1nc2ccc(OC(F)(F)F)cc2s1 [riluzole]	0 (inactive)
NCCNS(=O)(=O)c1cccc2cnccc12 [H-9 dihydrochloride]	0 (inactive)
N#Cc1c(NC(=O)c2cccc3ccccc23)sc2c1CCCC2	1 (active)
COc1ccc2c(Oc3ccc(NC(=O)c4c(C)n(CC(C)(C)O)n(-c5ccccc5)c4=O)nc3)ccnc2c1	0 (inactive)
C[C@@H](c1ncncc1F)[C@](O)(Cn1cncn1)c1ccc(F)cc1F [voriconazole]	0 (inactive)
CN1C/C(=C/c2ccc(B(O)O)cc2)C(=O)/C(=C/c2ccc(B(O)O)cc2)C1	1 (active)
Nc1ccn([C@@H]2O[C@H](CO)[C@@H](O)C2(F)F)c(=O)n1 [gemcitabine]	1 (active)

SMILES	phenotypically active
Oc1ccc(Nc2nc(-c3ccc(Cl)cc3)cs2)cc1	1 (active)
C/C(=C/C(=O)Nc1ccccc1C(=O)O)c1ccc2ccccc2c1	0 (inactive)
NCCC(O)(P(=O)(O)O)P(=O)(O)O [pamidronate]	0 (inactive)
CCN1CCN(c2ccc(Nc3cc(N(C)C(=O)Nc4c(Cl)c(OC)cc(OC)c4Cl)ncn3)cc2)CC1	0 (inactive)
Cc1nc(NC(=O)N2CCC[C@H]2C(N)=O)sc1-c1ccnc(C(C)(C)C(F)(F)F)c1 [alpelisib]	1 (active)
CCN(CC)CCCC(C)Nc1ccnc2cc(Cl)ccc12 (centres undefined) [chloroquine]	1 (active)
C[C@H]1O[C@H](O[C@H]2[C@H](O)[C@@H](O)[C@@H](O[C@H]3[C@H](O)[C@@H](O)[C@H](O)O[C@@H]3CO)O[C@@H]2CO)[C@H](O)[C@@H](O)[C@@H]1N[C@H]1C=C(CO)[C@@H](O)[C@H](O)[C@H]1O [Acarbose]	0 (inactive)
C/C(=C/c1ccc(C(=O)O)cc1)c1ccc2c(c1)C(C)(C)CCC2(C)C	0 (inactive)
Cc1ccc(S(=O)(=O)/C=C/C#N)cc1	0 (inactive)
O=c1cc(-c2cccc3c2Sc2ccccc2S3)oc(N2CCOCC2)c1	0 (inactive)
CCCc1nc2c(C)cc(-c3nc4ccccc4n3C)cc2n1Cc1ccc(-c2ccccc2C(=O)O)cc1 [telmisartan]	0 (inactive)
CC(C)CCN1c2nc(Nc3cc(F)c(O)c(F)c3)ncc2N(C)C(=O)C1C (centres undefined)	1 (active)
COc1cc2nccc(Oc3ccc(NC(=O)NC4CC4)c(Cl)c3)c2cc1C(N)=O [lenvatinib]	0 (inactive)
Nc1cc(C(F)(F)F)c(-c2cc(N3CCOCC3)nc(N3CCOCC3)n2)cn1 [buparlisib]	1 (active)
Nc1ccn([C@@H]2O[C@H](CO)[C@@H](O)[C@H]2O)c(=O)n1 [Cytidine]	0 (inactive)
OC(CCN1CCCCC1)(c1ccccc1)C1CCCCC1 (centres undefined) [trihexyphenidyl]	0 (inactive)
COc1cc([C@@H]2c3cc4c(cc3[C@@H](O[C@@H]3O[C@@H]5CO[C@@H](C)O[C@H]5[C@H](O)[C@H]3O)[C@H]3COC(=O)[C@H]23)OCO4)cc(OC)c1O [etoposide]	1 (active)

From the supplement of paper PMC7411054
